In the library only some 6.7% were active in any assay of this set; here they are far more common.
C diff HTS = C. difficile growth inhibition; hit rate 0.25% among 86,000; Clostridium difficile clinical isolate growth, OD600, 24 h; hits give low values; growth activity, negative = inhibition, % at 16 µg/mL (by protocol);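 active = mean growth activity at or below -80% and every replicate also at or below -80%; inconclusive = mean at or below -80% but some replicate above -80%; inactive = mean growth activity above -80%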;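 note: 0% = DMSO wells and -100% = levofloxacin 16 µg/mL wells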
Pf Dd2 inh = P. falciparum Dd2 growth inhibition | SYBR Green, 72 h; hits give low values | activity change, % at 10 µM | hit rate 2.3% among 94,000 | AID 1159554; in the data active = activity change below about -80%; inconclusive = no clear call, values can overlap the other calls
T cruzi growth-1 = inhibitors of T. cruzi proliferation; T. cruzi beta-gal in NIH3T3, GalScreen luminescence, 90 h; inhibition, % at 8.34 µM; hit rate 5.9% among 77,000;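 active = mean inhibition above about 93%, with at least 55% of replicates each passing it, limit read from the data, passing the limit was not always enough; inconclusive = only one of those two conditions holds; inactive = neither condition holds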
T cruzi growth-2 = blocks T. cruzi growth in NIH3T3 host cells; shares compounds with T cruzi growth-1; T. cruzi beta-gal in NIH3T3, GalScreen luminescence, 90 h; inhibition, % at 8.35 µM; hit rate 72% among 5,600; AID 651739;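 active = mean replicate inhibition above about 95% and at least 55% of replicates individually reaching it, limit read from the data; inconclusive = only one of the two criteria is met; inactive = neither criterion is met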
T cruzi growth-3 = blocks T. cruzi growth in NIH3T3 host cells. shares compounds with T cruzi growth-1. T. cruzi beta-gal in NIH3T3, GalScreen luminescence, 90 h. inhibition, % at 2.09 µM. hit rate 21% among 5,600;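 active = mean inhibition above about 95%, with at least 55% of replicates also reaching it, limit read from the data; inconclusive = meets just one of the two conditions; inactive = meets neither condition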;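 note: plate controls were neutral control median for no effect and positive control median for full effect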
NIH3T3 tox = cytotoxicity in mouse NIH/3T3 fibroblasts; shares compounds with T cruzi growth-1; NIH/3T3 viability, CellTiter-Glo ATP luminescence, 90 h; cytotoxicity (signal decrease), % at 8.35 µM; hit rate 14% among 5,600; AID 651742;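 active = mean signal decrease across replicates above about 35% based on untreated-well scatter, with enough replicates individually passing, limit read from the data; inconclusive = no rule stated though some were filed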;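 note: 0% = median of neutral control wells and 100% = median of positive control wells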
NIH3T3 tox 2 = NIH/3T3 (mouse) viability loss; NIH/3T3 viability, CellTiter-Glo ATP luminescence, 90 h; shares compounds with T cruzi growth-1; hit rate 56% among 5,600; inhibition, % at 24.9 µM; AID 651744;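 active = mean loss of cell viability signal at or above a set limit, and enough replicates individually reaching it; inconclusive = meets only the mean limit or only the replicate share; inactive = meets neither condition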;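 note: 0% = median of neutral control wells and 100% = median of positive control wells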
Active calls of the source: *; ? = inconclusive; / = no result given.

SMILES	C diff HTS	Pf Dd2 inh	T cruzi growth-1	T cruzi growth-2	T cruzi growth-3	NIH3T3 tox	NIH3T3 tox 2
CC(C)NC(=O)Nc1ccc2c(c1)C(=O)N([C@H](C)CO)C[C@H](C)[C@@H](CN(C)S(=O)(=O)c1cn(C)cn1)OCCCC[C@@H](C)O2	-1.7	36.1	-39.4	/	/	/	/
C[C@@H]1CCCCO[C@@H](CN(C)CC2CCCCC2)[C@H](C)CN([C@H](C)CO)C(=O)c2cc(NC(=O)Cc3ccccc3)ccc2O1	30.7	-67.5	82.2	/	/	/	/
Cc1ccc(S(=O)(=O)N(C)C[C@@H]2Oc3cc(C#CC4CCCC4)ccc3S(=O)(=O)N([C@@H](C)CO)C[C@@H]2C)cc1	21.3	-61.1	125.3*	93.4	111.7*	8.1	40.2*
O=C(Nc1ccccc1)N1CCCCN2[C@H](CO)[C@@H](c3ccc(Br)cc3)[C@H]2C1	1.5	-24.8	85.3	/	/	/	/
C[C@H](CO)N1C[C@H](C)[C@H](CN(C)S(=O)(=O)c2ccc(Cl)cc2)OCCCC[C@H](C)Oc2ccc(NC(=O)Cc3ccccc3)cc2C1=O	3.3	-71.8	105.4*	99.9*	108.9*	-10.9	11.1
O=C(Cc1ccccn1)NCC[C@H]1CC[C@H](NC(=O)CN2CCOCC2)[C@H](CO)O1	-1.4	8.7	/	/	/	/	/
C[C@@H]1CN([C@H](C)CO)C(=O)c2cc(C#CC(C)(C)O)cnc2O[C@H]1CN(C)Cc1ccccn1	0.7	10.4	/	/	/	/	/
COc1ccc2c3c(n(C)c2c1)[C@@H](CO)N(C(=O)Nc1ccccc1F)CC31CN(C)C1	/	22.2	/	/	/	/	/
CCC(=O)N[C@H]1CC[C@H](CC(=O)NCC2CCCCC2)O[C@H]1CO	/	1.1	40.6	/	/	/	/
O=C(N[C@@H]1CC[C@H](CCNC(=O)C2CCCC2)O[C@H]1CO)c1ccncc1	-1.5	0.5	/	/	/	/	/
Cc1ccc(-c2ccc3c(c2)O[C@H](CN(C)Cc2ccc(F)cc2)[C@H](C)CN([C@@H](C)CO)S3(=O)=O)cc1	4.8	-24.7	97.1*	106.4*	?	18.6	68.7*
CC(=O)N(C)C[C@@H]1Oc2cc(C3=CCCCC3)ccc2S(=O)(=O)N([C@@H](C)CO)C[C@@H]1C	/	-7.8	59.5	/	/	/	/
C[C@@H]1CCCCO[C@H](CN(C)S(=O)(=O)c2ccc(Cl)cc2)[C@H](C)CN([C@@H](C)CO)C(=O)c2cc(NS(=O)(=O)c3ccc(F)cc3)ccc2O1	4.1	-58.3	72.6	/	/	/	/
COc1ccc(NC(=O)Nc2ccc3c(c2)C(=O)N([C@@H](C)CO)C[C@@H](C)[C@@H](CN(C)Cc2ccccc2)OCCCC[C@@H](C)O3)cc1	-3.5	-62.9	91.5	/	/	/	/
COc1ccccc1C#Cc1ccc([C@H]2[C@@H](C#N)N(C(=O)C3CCC3)[C@@H]2CO)cc1	0.9	-76.8	?	105.7*	108.2*	1.6	95.9*
COc1ccc(NC(=O)N(C)C[C@H]2Oc3ccc(NS(=O)(=O)c4ccc(OC)cc4)cc3C(=O)N([C@@H](C)CO)C[C@H]2C)cc1	0.7	-2.6	-19.8	/	/	/	/
C[C@H](CO)N1C[C@H](C)[C@@H](CN(C)Cc2ccc(C(F)(F)F)cc2)Oc2ccc(NC(=O)Cc3cn(C)c4ccccc34)cc2C1=O	1.4	-21.9	118.2*	106.7*	12.7	6.0	14.0
Cc1cccc(-c2ccc([C@H]3[C@H]4CN(C(=O)c5ccc6c(c5)OCO6)CCCCN4[C@H]3CO)cc2)c1	-3.6	-40.9	116.0*	105.0*	56.6	30.8	106.1*
O=S(=O)(NCC[C@@H]1CC[C@@H](NS(=O)(=O)c2ccccc2Cl)[C@@H](CO)O1)c1ccc(F)cc1	-2.5	-12.2	10.5	/	/	/	/
C[C@@H]1CN([C@@H](C)CO)S(=O)(=O)c2ccc(C3=CCCC3)cc2O[C@@H]1CN(C)C(=O)c1ccc(F)cc1	0.5	13.5	/	/	/	/	/
CCCN(C)C[C@H]1OCCCC[C@@H](C)Oc2ccc(NS(C)(=O)=O)cc2C(=O)N([C@H](C)CO)C[C@@H]1C	3.0	0.2	37.9	/	/	/	/
C[C@@H]1CCCCO[C@@H](CN(C)Cc2ccc(C(=O)O)cc2)[C@H](C)CN([C@H](C)CO)C(=O)c2cc(NC(=O)CCCN(C)C)ccc2O1	4.9	10.8	-96.2	/	/	/	/
CC=Cc1ccc2n(c1=O)C[C@H]1[C@H](CO)[C@@H](C(=O)NCCC)[C@@H]2N1CC1CC1 (mixture of isomers)	-0.8	2.4	101.5*	56.2	4.7	-8.0	7.8
CCC(=O)N1CCCCN2[C@H](CO)[C@@H](c3ccc(C#Cc4cccnc4)cc3)[C@@H]2C1	8.6	19.1	43.5	/	/	/	/
C[C@H](CO)N1C[C@H](C)[C@H](CN(C)Cc2ccccc2)Oc2cc(-c3ccccc3)ccc2S1(=O)=O	12.4	-33.7	113.1*	105.0*	80.6	5.6	106.1*
SMILES	C diff HTS	Pf Dd2 inh	T cruzi growth-1	T cruzi growth-2	T cruzi growth-3	NIH3T3 tox	NIH3T3 tox 2
O=C(NCC(F)(F)F)[C@@H]1[C@@H](CO)[C@@H]2Cn3c(cccc3=O)[C@@H]2N1C(=O)C1CCCC1	2.0	4.1	45.1	/	/	/	/
COc1ccc(NC(=O)N2CCCCN3[C@H](CO)[C@@H](c4ccc(-c5ccccc5C)cc4)[C@H]3C2)cc1	21.3	-46.3	109.1*	102.7*	79.4	40.3*	102.9*
CO[C@H]1CN(C)C(=O)c2cc(NC(=O)NC(C)C)ccc2OC[C@H](C)N(C(=O)CC2CC2)C[C@H]1C	/	-22.3	0.9	/	/	/	/
CC(C)NC(=O)Nc1ccc2c(c1)C(=O)N([C@@H](C)CO)C[C@H](C)[C@H](CN(C)Cc1ccc(Cl)c(Cl)c1)OCCCC[C@@H](C)O2	-0.7	/	/	/	/	/	/
C[C@H](O)C#Cc1ccc2c(c1)O[C@@H](CN(C)Cc1cccnc1)[C@H](C)CN([C@@H](C)CO)S2(=O)=O	0.0	9.3	28.3	/	/	/	/
C[C@@H]1CCCCO[C@H](CN(C)C(=O)c2ccccc2)[C@H](C)CN([C@@H](C)CO)C(=O)c2cc(NC(=O)CCCCCC(=O)Nc3ccccc3N)ccc2O1	-0.6	-47.0	98.6*	106.5*	102.8*	4.8	2.2
COc1ccc(NC(=O)N2CCCCN3[C@@H](CO)[C@H](c4ccc(C#CCC(C)C)cc4)[C@@H]3C2)cc1	-5.1	-77.5	114.3*	98.3*	106.4*	117.6*	103.3*
CCCN(C)C[C@H]1OCCCC[C@H](C)Oc2ccc(NS(=O)(=O)c3ccc(Cl)cc3)cc2C(=O)N([C@H](C)CO)C[C@H]1C	2.4	-27.8	78.6	/	/	/	/
COc1ccc(C#Cc2ccc3c(c2)[C@H]2[C@H](CCN2C(C)=O)[C@H](CO)N3)cc1	-13.9	-13.4	54.1	/	/	/	/
O=C(C[C@H]1CC[C@@H]2[C@H](COC[C@H](O)CN2Cc2cccc(C(F)(F)F)c2)O1)NCc1ccc(Cl)cc1	73.9	-0.6	143.7*	103.2*	7.3	12.6	98.7*
CO[C@H]1CN(C)C(=O)c2ccc(NC(=O)c3ccc(Oc4ccccc4)cc3)cc2OC[C@H](C)NC[C@H]1C	/	-76.2	-6.5	/	/	/	/

High-throughput results (PubChem BioAssay)
